# High-throughput results deposited in PubChem by several laboratories.
# Shown are actives, neighbours in structure and some others; about 4.7% of the full set was active somewhere.
# TIM10 inh: growth inhibitors of isogenic TIM10 control yeast, primary screen, counter-screen for tim10-1 yeast inhibitor project, luminescence, uHTS; inhibition, % at 10 µM; AID 463195, 2010; 1.4% of 330,000 active; S. cerevisiae TIM10 strain growth, BacTiter-Glo luminescence, 24 h;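 active means inhibition of 40% or more at the single tested concentration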;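 further: wild-type TIM10 isogenic control strain grown at permissive 25 °C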
# tim10-1 inh: growth inhibitors of tim10-1 mutant yeast, primary screen, luminescence, uHTS; S. cerevisiae tim10-1 ts strain growth, BacTiter-Glo, 24 h; inhibition, % at 20 µM; 2.2% of 330,000 active;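 active means inhibition of at least 40%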;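 further: mutant grown at 25 °C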
# SKKanGAS inh: S. pyogenes SKKanGAS growth inhibitors in kanamycin, primary screen, streptokinase expression inhibitor project, SKKanGAS strain, BacTiter-Glo luminescence; inhibition, % at 7.5 µM; 1.3% of 300,000 active; 6 h;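 active means mean replicate score, as percent of positive control median, at least 50; inconclusive means mean below 50 but one replicate at or above 50; inactive means mean and every replicate below 50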;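 further: strain carries kanamycin resistance gene driven by streptokinase promoter and grows in 40 µg/ml kanamycin; loss of luminescence reflects streptokinase promoter inhibition or plain growth inhibition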
# ATG4B inh: ATG4B protease inhibitors, primary screen, biochemical, fluorescence, uHTS | Cysteine protease ATG4B (Homo sapiens), Q9Y4P1 | ATG4B cleavage of LC3-PLA2, NBD-HPC fluorescence, 1 h | inhibition, % at 8.33 µM | 0.51% of 340,000 active | AID 504462, 2011; in the data active means inhibition above about 40%
# Target sequence (Q9Y4P1 whole entry, looked up): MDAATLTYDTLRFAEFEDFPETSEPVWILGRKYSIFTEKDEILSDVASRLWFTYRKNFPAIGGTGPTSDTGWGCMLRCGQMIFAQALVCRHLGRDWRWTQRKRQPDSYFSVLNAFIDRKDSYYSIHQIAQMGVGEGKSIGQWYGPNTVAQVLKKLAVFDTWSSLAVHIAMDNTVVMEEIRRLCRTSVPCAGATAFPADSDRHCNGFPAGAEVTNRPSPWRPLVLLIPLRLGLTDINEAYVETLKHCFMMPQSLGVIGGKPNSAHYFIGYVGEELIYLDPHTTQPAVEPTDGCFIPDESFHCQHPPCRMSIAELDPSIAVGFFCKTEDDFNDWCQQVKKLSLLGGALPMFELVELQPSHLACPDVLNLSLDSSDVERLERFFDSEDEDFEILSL
# PfHsp90 set2: growth inhibition of PfHsp90-expressing yeast, primary screen, antimalarial PfHsp90 inhibitor project, S. cerevisiae, BacTiter-Glo luminescence, single point, set 2 | inhibition, % at 9.4 µM | BacTiter-Glo ATP, 48 h; yeast lacking PDR1 and PDR3 efflux regulators | 0.32% of 310,000 active;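 active means every replicate shows inhibition above about 80%, whatever the replicate mean, limit read from the data; inconclusive means mean inhibition reaches the set limit but some replicate falls short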
# tim23-1 inh: growth inhibitors of tim23-1 mutant yeast, primary screen, luminescence, uHTS | S. cerevisiae tim23-1 growth, BacTiter-Glo luminescence, 24 h | inhibition, % at 20 µM | 1.3% of 330,000 active;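 active means growth inhibition of the mutant yeast at or above 50%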;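 further: temperature-sensitive mutant grown at 25 °C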
# Numbers stand for hits; i = inactive; ? = inconclusive; nt = no result given.
SMILES,TIM10 inh,tim10-1 inh,SKKanGAS inh,ATG4B inh,PfHsp90 set2,tim23-1 inh
O=C(Nc1ccc(F)c(Cl)c1)Nc1csc2ccccc12,i,i,94.6,i,i,i
CCCN(CC(=O)Nc1ccc(F)c(F)c1F)CC(=O)Nc1c(Cl)cccc1Cl,i,i,i,i,i,i
Cc1ccc(-c2nn(CCC(=O)O)cc2/C=C\C(=O)c2ccc(Br)cc2)cc1,i,i,73.4,i,i,i
CSc1nsc(SC)c1C(=O)Nc1ccc(C(C)(C)C)cc1,i,i,i,i,i,i
Cc1ccc(C)c(-c2nnc(NC(=O)c3ccc([N+](=O)[O-])o3)o2)c1,i,i,79.8,i,i,i
O=C(N/N=C1/C(=O)c2cccc3cccc1c23)c1ccc(Cl)cc1,i,i,99.8,i,i,i
N/C(=N\OC(=O)c1ccc(Br)cc1)c1cccc([N+](=O)[O-])c1,i,i,i,i,i,i
Cc1cc(Oc2cnn(C(C)(C)C)c(=O)c2Cl)cc(C(C)C)c1,i,i,59.0,i,i,i
CC(=O)/C(=N/Nc1ccc(Br)cc1)N1CCCc2ccccc21,i,i,51.5,i,i,i
CCOC(=O)c1ccc(NC(=S)N2CCCC(C)C2)cc1 (stereo not given),i,i,i,i,i,i
COc1cc(OC)cc(C(=O)/C=C2\Sc3ccccc3N2C)c1,i,i,i,i,i,i
N/C(=N\OC(=O)c1cc([N+](=O)[O-])ccc1Cl)c1cccnc1,i,i,i,i,i,i
C[C@H]1CCC[C@]2(O[C@@H](CCO)C[C@@H](O)[C@@H]2O)O1,i,i,i,i,i,i
CCc1ccc(OCC(=O)NC(=S)Nc2ccc(C)cc2C)c(Br)c1,i,i,i,i,i,i
O=C1C2C3C=CC(CNS(=O)(=O)c4ccccc4[N+](=O)[O-])(O3)C2C(=O)N1c1ccccc1 (stereo not given),i,i,i,i,110.7,i
CCOc1ccc(/C=C2/Sc3ccc(C(=O)N4CCN(C(=O)c5ccco5)CC4)cc3N(C)C2=O)cc1OC,i,i,66.6,nt,nt,i
CCc1ccc(S(=O)(=O)/N=C2\C=C(Nc3cccc(C(=O)O)c3)C(=O)c3ccccc32)cc1,i,i,106,i,i,i
Nc1nc(Nc2cccc(Cl)c2)nc(NCc2ccco2)c1[N+](=O)[O-],i,i,75,i,i,i
COc1ccccc1Nc1nc(Cl)c(C=O)s1,i,i,i,i,nt,i
O=C1/C(=C/c2ccncc2)CCC/C1=C\c1ccncc1,nt,nt,i,i,101.8,nt
O=C(C1CCN(c2ncnc3c2nc2n3CCCCC2)CC1)N1CCN(c2cccc(Cl)c2)CC1,i,i,i,46.9,i,i
Cc1ccc(C)c(-c2nnc(NC(=O)COc3ccccc3)o2)c1,i,i,104.9,i,i,i
COc1cc(OC)cc(C(=O)NC(=S)NNC(=O)[C@H]2C[C@@H]2c2ccccc2)c1,i,i,105.0,i,i,i
CC(=NNC(=S)Nc1cccc(Cl)c1)c1ccccn1,nt,nt,nt,i,124.4,nt
CC(=O)Oc1ccccc1C(=O)C=Cc1cccc([N+](=O)[O-])c1,nt,nt,nt,i,106,nt
SMILES,TIM10 inh,tim10-1 inh,SKKanGAS inh,ATG4B inh,PfHsp90 set2,tim23-1 inh
CCN(CC)c1nc(NN)nc(Nc2ccc(C)c(Cl)c2)n1,i,i,104,i,i,i
CCc1ccc2nc(N3C(=O)C(O)=C(C(=O)c4ccco4)C3c3cccs3)sc2c1 (stereo not given),i,i,88,i,i,i
CC(C)c1ccc(S(=O)(=O)N2CCN(C(=O)CCNC(=O)Nc3ccccc3)CC2)cc1,i,i,nt,i,i,i
CC1CCCC(NC(=S)Nc2ccc(SC(F)F)cc2)C1C (stereo not given),i,i,108.2,i,i,i
CCCCCCCCCCC(=O)NNC(=O)c1c(O)c2ccccc2n(CC)c1=O,i,i,100.8,nt,nt,i
CCOC(=O)C1=C(Cc2ccc(OC)cc2)C(=O)c2ccccc2C1=O,nt,nt,nt,i,i,nt
O=C(N/N=C/c1c[nH]c2ccccc12)c1cc(-c2ccc3ccccc3c2)n[nH]1,i,i,95.0,i,i,i
Cc1oc(-c2ccccc2)nc1C(=O)OCC(=O)NCc1ccccc1,i,i,nt,i,i,i
Cc1sc2c3ccsc3ccc2[n+]1C,i,i,i,i,i,i
CC(C)NC(=S)N(C)C1(c2ccccc2Cl)CCCCC1=O (stereo not given),i,i,i,i,i,i
C/C(CCc1ccccc1)=N\NC(=S)NCCc1ccccc1,i,i,i,i,i,i
COc1ccc(Cn2ccnc2SCC(=O)NC2CCCC2)cc1,i,i,i,i,i,i
COc1cccc(C(=O)OCC(=O)Nc2nnc(-c3ccccc3)o2)c1,i,i,67.9,i,nt,i
O=C1C(Nc2ccc(O)cc2)=C/C(=N/S(=O)(=O)c2cccs2)c2ccccc21,nt,nt,87,i,i,nt
COc1ccc(CC(=O)NC(C)(C)CC(C)=O)cc1OC,i,i,i,i,i,i
Cc1cc(C)c(C)c(OCCCOc2cccc3cccnc23)c1,i,i,61,i,i,i
CN(C)/C=C/C(=O)c1ccc2noc(-c3ccccc3)c2c1,i,i,i,i,106,i
CC(C)CCC(CCNCc1ccccn1)c1ccc(Cl)cc1 (stereo not given),i,i,51.4,i,i,i
CNC(CC(=O)c1ccc([N+](=O)[O-])cc1)C(Cl)(Cl)Cl (stereo not given),nt,nt,nt,i,109,nt
O=C1c2cccnc2C(=O)N1C1CCCCC1,i,i,i,i,i,i
Cc1nn(-c2nc3ccccc3[nH]2)c(N)c1-c1ccccc1,i,i,86.5,i,i,i
O=C(/C=C/c1cccc([N+](=O)[O-])c1)N1CCOCC1,i,i,i,i,i,i
C[C@H](NC(=O)c1cc2c(cn1)[nH]c1ccccc12)C(=O)O,i,i,i,i,i,i
CCOCCCNC(=S)N1CCN(c2nc(-c3ccc(F)cc3)cs2)CC1,i,i,i,i,i,i
O=C(/C=C/c1cccs1)NC(=S)NNC(=O)Cc1cccs1,i,i,67.9,i,i,i
O=C(CSc1ccc(F)cc1)NC12CC3CC(CC(C3)C1)C2,i,i,i,i,i,i
